# Measurements reported in the supplement of paper PMC12632987.
# Target: UCHL1, P09936
# Assay: median log2 fold change of GCK-ALFA target abundance (FLAG IP / Myc IP barcode read proportion) (log2 ratio); each designed protein is fused to an ALFA-tag nanobody in HEK293 cells to bring the named protein to FLAG-tagged glucokinase (GCK); Myc marks an untargeted standard; higher = target protein stabilised (more abundant)
# Conditions: target protein: 3xFLAG-MCP-GCK-ALFA reporter; HEK293 landing pad (RPLP)
# In short: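 HEK293 landing-pad cells received a recombined binder library fused to the ALFA nanobody and were induced with 2 μg mL^−1 doxycycline, then transfected with a plasmid encoding a FLAG-tagged target and a Myc-tagged standard. Lysates were collected after 48 h for anti-FLAG and anti-Myc immunoprecipitation, and the circular RNA barcodes were reverse transcribed, amplified and sequenced. Target abundance for each binder is the median log2 ratio of FLAG to Myc barcode read proportions. Barcodes had to reach a proportion of at least 10^−7 in both replicates, each binder needed at least 3 barcodes per replicate, a pseudocount of 10^−6 was applied, and the two replicates were pooled.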
# Chain of UCHL1, P09936 (P09936 whole entry, looked up, the tested form may be a part): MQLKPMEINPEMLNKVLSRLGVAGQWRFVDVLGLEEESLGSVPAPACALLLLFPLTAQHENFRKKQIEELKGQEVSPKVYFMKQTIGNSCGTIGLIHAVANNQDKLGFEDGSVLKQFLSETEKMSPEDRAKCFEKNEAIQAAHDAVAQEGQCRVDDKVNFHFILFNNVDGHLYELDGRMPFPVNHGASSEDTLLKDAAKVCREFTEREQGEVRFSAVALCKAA
row,Binder,median log2 fold change
1,uchl1_143_7494 (protein) GPVVEPVVVIELRIERTDTPEEIRAKIRAAVEEAVATGKPTVIEITVPADANMRLTVSTSARRVAREAAKEHPDKIKDLRIYARDEETGKRQLIAEVIKE,0.397
2,uchl1_143_7475 (protein) APAALEVLTTHLEVGEDDTPEEIRARLLAAIDEALAAGKAAEIVVTVPPDANKRLMVNTVARRVAREAARRYGDRLRLLRILLRDAETGRTQLVALVERP,0.136
3,uchl1_155_7497 (protein) MTTVTVVVTGTSPDGTTVTKTKTFEGLTSSVADLEALREAMKAMIVETAKEVKGDVDVTVNVTNATANQAVGIGTAARRAANEAGKETGLTVSLTLVGVP,0.314
4,uchl1_155_7498 (protein) GTTVTVTATGTAADGTVVTSTTTFTGLTSSVADMQALQAAILAQLLAVAAQVDGDIDLAVTVSNATANQAVGIGTAVRRAASQAGKQTGLTINVTLTGAP,0.16
5,uchl1_155_7499 (protein) GTTVTVTATGTAADGTTHTLTKTFEGITSSVEDMLALRDEILAMLLELAAKVDGDIDLKVDVSNATANQAVGIGTAVRRAASEAGKETGLTINVDITGLP,0.302
6,uchl1_143_7486 (protein) EVEVIELSEEEVAEILALSPEEALERLKEILREAVELGKDTRVLIPAPEDANDRLRLNTLVRRAAREVAKEYADKIESVTISQERDPNGRPRIVVEIKVK,0.252
7,uchl1_143_7485 (protein) EVRVIELTPEQVAAILSASPEAALATLEAIFEAAVALGVDTRVVLPAPADANDRLRLNTLVRRAARRVAKRRADEIDAVVISNERDPDRPARLVVTITVK,-0.394
8,uchl1_143_7481 (protein) SLENVEVLEVEITVTRETRPEDLYARLLAAIREAHAAGKALRITITVEPDANVRVMVGNVAKRAVRDAAQELGEPFVRTLILARDAETGKTQTLVDVEAP,0.391
9,uchl1_143_7492 (protein) GAAAVPVLRVEITVTRDTTPEELRARLEAAVREAAARKAALEVTITVPPDPNLKLMVNTVARRVARRAAREYADTLPRLTINARDAETGKTQVVAEAVNP,0.184
10,uchl1_155_7495 (protein) MLEVEVEVVARRPDGTVARERFRFRTEEITPENRRALAERVAERVREFVERHGGDVDVTVRIRSPSQIARASLYRAIRIRLREVAKELGVEVTVRAEPVP,-0.0429
11,uchl1_143_7487 (protein) AVEVIELSPEEVAAWLALPDEEALAALEAVLEAAVDRGVDTLVRIPAPEDANDRLRLNTLVRRAARRVAAAHADRIDSVTISQEKDPNGPPRLVVSIRVK,0.226
12,uchl1_143_7480 (protein) GAPARPVVTRTLRFTEEDTPEEIRARITAAIRALVATGQDGVLLLTVPPNPNMRVMVSTVARRALREVAQETRAPGVTLTVEARDEETGKVDVLATADLK,-0.0743
13,uchl1_143_7472 (protein) AAEARPVRTVEIDVTLDDTPEEIEARLLAAAEEAIAAGEDLRIVVTVPPDPNKRLMVNTVAKRVARRVARAHADRVRRLEIYARDAETGKEQLIAEIVRP,0.3
14,uchl1_143_7484 (protein) EVKVIELSPEEVAEILSASPEEALARLKEILEEAVELGVDTEVVLPAPADANDRLRLNTLVRRAAREVAKKYADKIDSVTISQRLDPDEPPKLVVSIKVK,0.0432
15,uchl1_143_7490 (protein) SSSDLPVEEVTITVTLDDTPEQIRARLRAAIEAAVAAGRALRINITVPADPNMRLMVNTVARRVAREVARAHADRVRHVEIYATDAATGKTDLLAEVVNP,0.232
16,uchl1_155_7502 (protein) MRTVRITIDVTLPDATETVEVTLERTVSDKPEDREALAEEVAATVDAILAQGKNVRLTVTVTVPDKMVVAASLYQAIRRRVRAVARRHGAEVVITAEVVP,-0.0533

row,Binder,median log2 fold change
1,uchl1_143_7489 (protein) EVRVLDVSEAEVAEILALSPEEAVAAIYARLSAAIALGVDTEVRFPAPERANDRLRLGTAVRRAARRAARDHADEIADVVIYNERDPDERPRLVVRITRK,0.144
2,uchl1_143_7471 (protein) GEPEPPTLEVHIEVDETTTPEEIREKLWKAIEEAAKAKKNLKITITVPADSNKRLMVTTVAKRVAREAAKKYKNELKKLEIYARDAATGKEQLIAEYENP,0.0842
3,uchl1_143_7491 (protein) GLDNLEVETVEIEVSEEDTPEELAARLREVIEEALAKGKALRIILTVPPDPNVRLMVNTVARRVLREFAQEHRDELKYVEIYARDEETGKEQLLAEFVNP,0.302
4,uchl1_143_7488 (protein) EVKVIELSPEEVAEILSLSDEEALARLKEIIEAAVELGVDTEIRIPAPEDANDRLRLHTLVKRAAREVAKKYADKIDSVEIYQELDPNARPRIVVRITVK,0.21
5,uchl1_143_7476 (protein) PPEALPVLETTIEVSEDDTPEEIRARLMAAIDEALAAGKAARIVIVVPPDANKRLMVNTVARRVAREAARRYGERLRYLEILLRDKETGKEQLVALVERP,0.0615
6,uchl1_143_7483 (protein) EVVVIELSPEEVEEILSLSPEEALERVYEILREAVELGRDTEVVFPAPADANDRLRLGTIVRRAARKVAKDRADLIDAVEIYQRRDPNRPPALVVRITRK,-0.0334
7,uchl1_155_7500 (protein) GTTVTVTVTGTASDGTTHTLTKTFEGLTSSVADMEALREAILAMLLELAAKVDGDIKLTVNVRNATANQAVGIGTAVRRAASEAGKKTGKTIDVDITGLP,0.302
8,uchl1_143_7479 (protein) GAAPRPVVTTTLTFTEEDTPEEIRARITAALRALVATGQDGVLLLTVPPNPHMRVMVNTVARRALREVAQATHAPGVTLTVQARDAETGKVDTLATAVLE,0.219
9,uchl1_155_7501 (protein) MATVTVTATGTAPDGTTHTLTKTFEGITSSVEDLLALREAVLALLVELAKKVKGDVDVVVEVSNADANTRVGIGTAVRRAASEAGKQTGLTVSVTIREVA,0.237
10,uchl1_143_7474 (protein) PLEHMEIETVEIEVSETDTPEEIEKRLREAIEKGIEKGKALRIVVTVPPDANKRLMVNTVARRVARETAKKYKDKLKYLEILLRDRETGKVDLAALIERP,0.325
11,uchl1_143_7473 (protein) HHHMMETETVEIEVKEDDTPEEIRERMMKAIEEAIAAGKNLRIVITVPSDANKRLMANTVAKRVAREAAKKYREKLKRLEIYLRDKETGKEDLIALVENP,0.139
12,uchl1_143_7493 (protein) GAPAEEVVVLELTIEETDTPEEIRAKITAAIEEAVATGKPSVVVITVPPDPNVRVTVGNAAKRAVREAAKAHGDQIKDLRVVARDAETGKEQLLAEVVNP,0.229
13,uchl1_143_7477 (protein) GAPEEPIETIKLTLDASMSDEEIRAKAMAAAEEAAAKGAALEITIVVPPDPNARVRANNIAKRIAREIIQKYGDKIKELKIYLQDEETGKKDLIALYEKP,0.136
14,uchl1_155_7496 (protein) MLRVRVTITGTNADGTTLTRELELEIENPTLEKIQEAAREIAEAVREFALAVDGPVEVRVEVSADRRLHAASFSQALRRALREVAKETGKEITLDVRGVP,0.0376
15,uchl1_143_7478 (protein) GAPEPEIPVIRLELDAADSDEEIRKRALEAAKEAAEKGAALEIIITVPPDPNARVRANNIAKRLAREIIKKYGDKIKELRVLLRDEETGREDLIALYEKP,0.179
16,uchl1_143_7482 (protein) EVEVIRLTPEEVEEILSLSPEEALARVKEILAAAVELGKDTEVVFPAPEDANDRLRLGTIVRRAAREVAKEYADKIESVEIYQEKDPDEPPRLVVRITKK,0.231
